PubChem BioAssay (EPA / NIEHS)
The source made the active and inactive calls. Rule for the calls: active = hit-call score of the fitted dose curve at least 0.9, where 1 is the maximum; inactive = score below 0.9.

Assay: CCTE_Shafer_MEA_acute_per_burst_spike_number_mean: CCTE's Neural Acute Assay for Average Number of Spikes Per Burst, Shafer Lab (AID 2284015);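 note: hits are decreases in mean spikes per burst versus baseline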
Protocol: CCTE_Shafer_MEA_acute assay is conducted using Axion Biosystems 48 well microelectrode array (MEA) plates and Maestro recording system. Each well of the MEA plate contains a grid of 16 microelectrodes embedded in the culture surface. Electrically active cells, such as neurons, can be cultured over the electrodes, and electrical activity in these cells can be recorded extracellularly. The spontaneous firing of neurons is captured from each electrode on a microsecond timescale providing both temporally and spatially precise data. […] The CCTE_Shafer_MEA_acute assay uses primary cultures of rat cortical neurons. As these cultures mature over time, neural networks develop functional activity and form cohesive networks in which electrical activity can be highly coordinated. Baseline 40-minute recordings are made on days post-plating 13 or 15, followed by a secondary 40-minute recording after chemical exposure.CCTE_Shafer_MEA_acute_per_burst_spike_number_mean is a component of the CCTE_Shafer_MEA_acute assay. It measures the average number of spikes (action potential firings) in a single-electrode burst (temporally-clustered group of spikes) during a recording in a microelectrode array (MEA) using Axion Biosystems Maestro 768 channel amplifier with the AxIS adaptive spike detector. The recordings before and after chemical treatment are used to calculate a percent change in the mean number of spikes per burst in each well.Data from the assay component CCTE_Shafer_MEA_acute_per_burst_spike_number_mean was analyzed into 1 assay endpoint. This assay endpoint, CCTE_Shafer_MEA_acute_per_burst_spike_number_mean, was analyzed in the negative analysis fitting direction relative to DMSO as the negative control and baseline of activity. Using a type of functional reporter, gain or loss-of-signal activity can be used to understand electrical activity.
Spontaneous activity in the cortical cultures was recorded using an Axion Biosystems Maestro 768 channel amplifier and Axion Integrated Studios (AxIS) v1.8 (or later) software. The amplifier recorded from all channels simultaneously (gain = 1200 x; sampling rate = 12.5 kHz/channel): raw signals were filtered with a Butterworth band-pass filter (300-5000 Hz), which filters out slower local field potentials leaving only fast potentials, i.e., "spikes", arising from extracellular currents associated with action potentials (Pine 2006; Wheeler and Nam 2011). On-line spike detection of filtered signals was conducted with the AxIS adaptive spike detector, using a threshold of 8x the root mean squared (rms) noise on each channel. Any electrodes with rms noise levels greater than 5 uV were grounded (e.g., no data were recorded). Once grounded, an electrode was grounded for the duration of the experiment. All recordings were conducted at 37 C. Wells were deemed usable if on the day of the exposure >/= 10 electrodes were active (defined as >/= 5 spikes/min). On DIV 13 or 15, a minimum of three wells from one cortical culture preparation were treated with each compound (0.03-40 uM). Prior to recording baseline activity, each mwMEA plate was placed in the Maestro at 37 C and allowed to sit for 20 min while firing rates stabilized. Baseline activity (40 min) was recorded before the addition of each compound. An additional 40 min of spontaneous activity was recorded in the presence of each compound. Changes in network parameters relative to baseline were assessed following compound treatment.

| Structure (SMILES) | outcome | AC50 |
| --- | --- | --- |
| COP(=S)(OC)SCn1nnc2ccccc2c1=O | inactive |  |
| CCCCC(O)(Cn1cncn1)c1ccc(Cl)cc1Cl (stereo unspecified) | inactive |  |
| Cc1c(COC(=O)[C@@H]2[C@H](/C=C(\Cl)C(F)(F)F)C2(C)C)cccc1-c1ccccc1 | inactive |  |
| CCCC(=NOCC)C1=C(O)CC(CC(C)SCC)CC1=O (stereo unspecified) |  | 29.1 µM (active) |
| Cn1c(-c2ccccc2)cc(-c2ccccc2)[n+]1C | inactive |  |
| CCOc1cc(C(C)(C)C)ccc1C1COC(c2c(F)cccc2F)=N1 (stereo unspecified) | inactive |  |
| CC(C)N1C(=O)N(c2ccccc2)CSC1=NC(C)(C)C |  | 20 µM (active) |
| COCC(=O)N(c1c(C)cccc1C)C(C)C(=O)OC (stereo unspecified) | inactive |  |
| Clc1nc(Cl)nc(Nc2ccccc2Cl)n1 | inactive |  |
| CCOc1nc(F)cc2nc(S(=O)(=O)Nc3c(Cl)cccc3Cl)nn12 | inactive |  |
| CC1(C)C(C=C(Cl)Cl)C1C(=O)OC(C#N)c1cccc(Oc2ccccc2)c1 (stereo unspecified) | inactive |  |
| CCCN(CC)CC1COC2(CCC(C(C)(C)C)CC2)O1 (stereo unspecified) | inactive |  |
| CCOC(=O)C(C)OC(=O)c1cc(Oc2ccc(C(F)(F)F)cc2Cl)ccc1[N+](=O)[O-] (stereo unspecified) | inactive |  |
| N#CN=C1SCCN1Cc1ccc(Cl)nc1 | inactive |  |
| COC(=O)N(C(=O)N1CO[C@@]2(C(=O)OC)Cc3cc(Cl)ccc3C2=N1)c1ccc(OC(F)(F)F)cc1 | inactive |  |
| CC1(C)C(C(=O)OC(C#N)c2cccc(Oc3ccccc3)c2)C1(C)C (stereo unspecified) |  | 0.44 µM (active) |

| Structure (SMILES) | outcome | AC50 |
| --- | --- | --- |
| OC(c1ccc(Cl)cc1)(c1ccc(Cl)cc1)C(Cl)(Cl)Cl | inactive |  |
| CCOP(=O)(OCC)Oc1nc(Cl)c(Cl)cc1Cl |  | 0.00298 µM (active) |
| CNC(=O)Oc1cccc2ccccc12 | inactive |  |
| C=C(C)CN(CC)c1c([N+](=O)[O-])cc(C(F)(F)F)cc1[N+](=O)[O-] | inactive |  |
| CC(C)N1C(=O)c2ccccc2NS1(=O)=O | inactive |  |
| O=C(Nc1ccccc1-c1ccc(Cl)cc1)c1cccnc1Cl | inactive |  |
| Cc1ccc(N=CN(C)C=Nc2ccc(C)cc2C)c(C)c1 |  | 0.308 µM (active) |
| CC1(C)CCC(=Cc2ccc(Cl)cc2)C1(O)Cn1cncn1 (stereo unspecified) | inactive |  |
| CC(C)=CC1C(C(=O)OCc2coc(Cc3ccccc3)c2)C1(C)C (stereo unspecified) | inactive |  |
| Nc1c(Cl)c(F)nc(OCC(=O)O)c1Cl | inactive |  |
| CO/N=C(/C1=NOCCO1)c1ccccc1Oc1ncnc(Oc2ccccc2Cl)c1F |  | 20 µM (active) |
| CN/C(=N\[N+](=O)[O-])NCc1cnc(Cl)s1 | inactive |  |
| CC(C)C1(C)N=C(c2ncccc2C(=O)O)NC1=O (stereo unspecified) | inactive |  |
| Cc1nc(N(C)C)nc(OC(=O)N(C)C)c1C | inactive |  |
| N#Cc1c[nH]cc1-c1cccc2c1OC(F)(F)O2 |  | 20 µM (active) |
